Measured values taken from PubChem BioAssay AID1159580 (chemical genetic matrix, 2015).
Among all 5,500 compounds or so, about 2,000 (36%) were called active. Inconclusive results (about 18%) are left out. The list shows a part of the results. A number with no mark means an inactive call. Rule as the data show it: active = normalized growth mostly below about 0.91 (no sharp cut-off); inconclusive = no clear call, values can overlap the other calls; inactive = mostly above about 0.92.

Experiment: chemical genetic growth profiling, strain panel (AID 1159580);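 also: tested at 20 µM; growth read once vehicle control cultures reached saturation at 30 °C; 1 = growth at the plate median or of vehicle wells; lower values mean less growth of the strain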
Settings: S. cerevisiae deletion strains, growth OD

COc1cccc(-c2cc(=O)c3ccc(OC)cc3o2)c1
normalized growth (locus YAL013W, strain DEP1, active compounds read low): 0.93
normalized growth (locus YAL021C, strain ccr4, active compounds read low): 0.964
normalized growth (locus YAL026C, strain drs2, active compounds read low): 0.936
normalized growth (locus YAL030W, strain snc1, active compounds read low): 0.943
normalized growth (locus YBL061C, strain skt5, active compounds read low): 0.929
normalized growth (locus YBR009C, strain hhf1, active compounds read low): 0.891 (active)
normalized growth (locus YBR021W, strain FUR4, active compounds read low): 0.942
normalized growth (locus YBR023C, strain chs3, active compounds read low): 0.897 (active)
normalized growth (locus YBR171W, strain sec66, active compounds read low): 0.916
normalized growth (locus YBR229C, strain ROT2, active compounds read low): 0.959
normalized growth (locus YBR231C, strain swc5, active compounds read low): 0.922
normalized growth (locus YBR279W, strain paf1, active compounds read low): 0.944
normalized growth (locus YCL011C, strain gbp2, active compounds read low): 0.938
normalized growth (locus YCL016C, strain dcc1, active compounds read low): 0.96
normalized growth (locus YCL061C, strain MRC1, active compounds read low): 0.944
normalized growth (locus YCL069W, strain vba3, active compounds read low): 0.947
normalized growth (locus YCR088W, strain abp1, active compounds read low): 0.938
normalized growth (locus YDL005C, strain med2, active compounds read low): 0.973
normalized growth (locus YDL035C, strain GPR1, active compounds read low): 0.922
normalized growth (locus YDL040C, strain nat1, active compounds read low): 0.948
normalized growth (locus YDL074C, strain BRE1, active compounds read low): 0.837
normalized growth (locus YDL101C, strain DUN1, active compounds read low): 0.954
normalized growth (locus YDL134C, strain PPH21, active compounds read low): 0.978
normalized growth (locus YDL185W, strain tfp1, active compounds read low): 0.978
normalized growth (locus YDL192W, strain arf1, active compounds read low): 1.04
normalized growth (locus YDR001C, strain nth1, active compounds read low): 0.935
normalized growth (locus YDR069C, strain doa4, active compounds read low): 0.96
normalized growth (locus YDR101C, strain arx1, active compounds read low): 1.04
normalized growth (locus YDR137W, strain rgp1, active compounds read low): 0.929
normalized growth (locus YDR150W, strain NUM1, active compounds read low): 0.951
normalized growth (locus YDR159W, strain sac3, active compounds read low): 0.921
normalized growth (locus YDR162C, strain NBP2, active compounds read low): 0.926
normalized growth (locus YDR195W, strain ref2): 1.05
normalized growth (locus YDR297W, strain sur2, active compounds read low): 0.955
normalized growth (locus YDR318W, strain mcm21, active compounds read low): 0.972
normalized growth (locus YDR334W, strain swr1, active compounds read low): 0.943
normalized growth (locus YDR335W, strain msn5, active compounds read low): 0.965
normalized growth (locus YDR388W, active compounds read low): 1.04
normalized growth (locus YDR392W, strain spt3, active compounds read low): 0.623 (active)
normalized growth (locus YDR502C, strain sam2, active compounds read low): 1.04
normalized growth (locus YEL003W, strain gim4, active compounds read low): 0.962
normalized growth (locus YEL037C, strain rad23, active compounds read low): 0.952
normalized growth (locus YEL061C, strain CIN8 (second series), active compounds read low): 0.958
normalized growth (locus YEL061C, strain CIN8, active compounds read low): 0.964
normalized growth (locus YER015W, strain faa2, active compounds read low): 0.953
normalized growth (locus YER016W, strain bim1, active compounds read low): 0.952
normalized growth (locus YER110C, active compounds read low): 1.16 [resistant] (active)
normalized growth (locus YER111C, strain swi4, active compounds read low): 0.957
normalized growth (locus YER155C, strain BEM2 (second series), active compounds read low): 0.699 (active)
normalized growth (locus YER155C, strain BEM2, active compounds read low): 1.06
normalized growth (locus YER167W, strain BCK2, active compounds read low): 0.907
normalized growth (locus YFR010W, strain ubp6, active compounds read low): 0.961
normalized growth (locus YGL078C, strain dbp3, active compounds read low): 1.05
normalized growth (locus YGL086W, strain mad1, active compounds read low): 0.934
normalized growth (locus YGL167C, strain pmr1, active compounds read low): 0.938
normalized growth (locus YGL173C, strain kem1, active compounds read low): 0.966
normalized growth (locus YGL227W, strain vid30, active compounds read low): 0.946
normalized growth (locus YGL240W, strain doc1, active compounds read low): 0.837 (active)
normalized growth (locus YGL248W, strain PDE1, active compounds read low): 0.946
normalized growth (locus YGL253W, strain hxk2, active compounds read low): 0.903 (active)
normalized growth (locus YGR078C, strain PAC10, active compounds read low): 0.945
normalized growth (locus YGR135W, strain pre9, active compounds read low): 1.08
normalized growth (locus YGR229C, strain SMI1, active compounds read low): 0.722 (active)
normalized growth (locus YGR252W, strain gcn5, active compounds read low): 0.884
normalized growth (locus YHR013C, strain ard1, active compounds read low): 0.852
normalized growth (locus YHR027C, strain rpn1, active compounds read low): 0.968
normalized growth (locus YHR030C, strain SLT2, active compounds read low): 0.82 (active)
normalized growth (locus YHR079C, strain IRE1 (second series), active compounds read low): 1.08 [resistant] (active)
normalized growth (locus YHR094C, strain hxt1, active compounds read low): 1.15 [resistant] (active)
normalized growth (locus YHR129C, strain ARP1, active compounds read low): 1.03
normalized growth (locus YHR142W, strain chs7, active compounds read low): 0.793 (active)
normalized growth (locus YHR200W, strain rpn10, active compounds read low): 1.04
normalized growth (locus YIL066C, strain RNR3, active compounds read low): 0.961
normalized growth (locus YIL073C, strain SPO22, active compounds read low): 0.834
normalized growth (locus YIL125W, strain kgd1, active compounds read low): 0.964
normalized growth (locus YIR030C, strain dcg1, active compounds read low): 1.14 [resistant] (active)
normalized growth (locus YJL092W, strain hpr5, active compounds read low): 0.954
normalized growth (locus YJL095W, strain BCK1 (second series), active compounds read low): 0.916 (active)
normalized growth (locus YJL095W, strain BCK1, active compounds read low): 0.656 (active)
normalized growth (locus YJL115W, strain asf1, active compounds read low): 0.954
normalized growth (locus YJL129C, strain trk1, active compounds read low): 0.95
normalized growth (locus YJL134W, strain LCB3, active compounds read low): 0.965
normalized growth (locus YJL154C, strain vps35, active compounds read low): 0.959
normalized growth (locus YJL164C, strain tpk1, active compounds read low): 0.928
normalized growth (locus YJL166W, strain qcr8, active compounds read low): 0.905
normalized growth (locus YJL168C, strain set2, active compounds read low): 1.04
normalized growth (locus YJL187C, strain SWE1 (second series), active compounds read low): 0.942
normalized growth (locus YJL187C, strain SWE1, active compounds read low): 0.949
normalized growth (locus YJR043C, strain POL32, active compounds read low): 0.866
normalized growth (locus YJR075W, strain HOC1, active compounds read low): 0.994
normalized growth (locus YKL009W, strain mrt4, active compounds read low): 0.828 (active)
normalized growth (locus YKL068W, active compounds read low): 0.931 (active)
normalized growth (locus YKL085W, strain MDH1 (second series), active compounds read low): 0.845 (active)
normalized growth (locus YKL085W, strain MDH1, active compounds read low): 0.845 (active)
normalized growth (locus YKL160W, strain elf1, active compounds read low): 0.933
normalized growth (locus YKL190W, strain CNB1, active compounds read low): 0.952
normalized growth (locus YKR001C, strain vps1, active compounds read low): 1.06
normalized growth (locus YKR026C, strain gcn3, active compounds read low): 0.91 (active)
normalized growth (locus YKR091W, strain srl3, active compounds read low): 0.958
normalized growth (locus YLL001W, strain dnm1, active compounds read low): 0.922
normalized growth (locus YLL026W, active compounds read low): 0.94
normalized growth (locus YLL041C, strain sdh2, active compounds read low): 0.951
normalized growth (locus YLR027C, strain aat2, active compounds read low): 0.934
normalized growth (locus YLR039C, strain RIC1, active compounds read low): 0.983
normalized growth (locus YLR058C, strain SHM2, active compounds read low): 0.999
normalized growth (locus YLR102C, strain apc9, active compounds read low): 1.03
normalized growth (locus YLR221C, strain rsa3, active compounds read low): 0.91
normalized growth (locus YLR258W, strain gsy2, active compounds read low): 0.93
normalized growth (locus YLR262C, strain YPT6 (second series), active compounds read low): 0.916
normalized growth (locus YLR262C, strain YPT6, active compounds read low): 0.989
normalized growth (locus YLR268W, strain sec22, active compounds read low): 0.994
normalized growth (locus YLR320W, strain mms22, active compounds read low): 0.824 (active)
normalized growth (locus YLR330W, strain CHS5, active compounds read low): 1.02
normalized growth (locus YLR342W, strain FKS1 (second series), active compounds read low): 0.839
normalized growth (locus YLR342W, strain FKS1, active compounds read low): 0.951
normalized growth (locus YLR357W, strain rsc2, active compounds read low): 0.856
normalized growth (locus YLR370C, strain arc18, active compounds read low): 0.948
normalized growth (locus YLR371W, strain rom2, active compounds read low): 0.965
normalized growth (locus YLR384C, strain iki3, active compounds read low): 0.962
normalized growth (locus YLR418C, strain cdc73, active compounds read low): 0.948
normalized growth (locus YML016C, strain PPZ1, active compounds read low): 0.998
normalized growth (locus YML032C, strain rad52, active compounds read low): 0.954
normalized growth (locus YML120C, strain ndi1, active compounds read low): 0.92
normalized growth (locus YML124C, strain tub3, active compounds read low): 1.13 [resistant] (active)
normalized growth (locus YMR058W, strain fet3, active compounds read low): 0.938
normalized growth (locus YMR078C, strain ctf18, active compounds read low): 1.1 [resistant] (active)
normalized growth (locus YMR125W, strain sto1, active compounds read low): 0.941
normalized growth (locus YMR129W, active compounds read low): 0.971
normalized growth (locus YMR205C, strain PFK2, active compounds read low): 0.871 (active)
normalized growth (locus YMR223W, strain ubp8, active compounds read low): 1
normalized growth (locus YMR231W, strain pep5, active compounds read low): 0.97
normalized growth (locus YMR263W, strain SAP30, active compounds read low): 0.896
normalized growth (locus YMR307W, strain GAS1, active compounds read low): 0.734
normalized growth (locus YNL067W, strain RPL9B, active compounds read low): 0.944
normalized growth (locus YNL071W, strain lat1, active compounds read low): 0.813 (active)
normalized growth (locus YNL128W, strain TEP1, active compounds read low): 1.02
normalized growth (locus YNL153C, strain GIM3, active compounds read low): 0.997
normalized growth (locus YNL209W, strain ssb2, active compounds read low): 0.977
normalized growth (locus YNL233W, strain BNI4, active compounds read low): 0.942
normalized growth (locus YNL248C, strain rpa49, active compounds read low): 0.927
normalized growth (locus YNL250W, strain rad50, active compounds read low): 0.969
normalized growth (locus YNL271C, strain bni1, active compounds read low): 0.938
normalized growth (locus YNL298W, strain CLA4, active compounds read low): 0.924
normalized growth (locus YNL307C, strain MCK1, active compounds read low): 0.842 (active)
normalized growth (locus YNL322C, strain KRE1 (second series), active compounds read low): 0.959
normalized growth (locus YNL322C, strain KRE1, active compounds read low): 0.958
normalized growth (locus YNR049C, strain mso1, active compounds read low): 0.953
normalized growth (locus YNR052C, strain pop2, active compounds read low): 1.14 [resistant] (active)
normalized growth (locus YOL006C, strain TOP1, active compounds read low): 0.659
normalized growth (locus YOL012C, strain htz1): 0.755
normalized growth (locus YOL147C, strain pex11, active compounds read low): 1.08 [resistant] (active)
normalized growth (locus YOR001W, strain rrp6, active compounds read low): 0.94
normalized growth (locus YOR061W, strain CKA2, active compounds read low): 0.951
normalized growth (locus YOR069W, strain VPS5, active compounds read low): 0.958
normalized growth (locus YOR070C, strain gyp1, active compounds read low): 0.942
normalized growth (locus YOR080W, strain dia2, active compounds read low): 0.947
normalized growth (locus YOR083W, strain WHI5, active compounds read low): 0.91
normalized growth (locus YOR106W, strain vam3, active compounds read low): 0.922
normalized growth (locus YOR136W, strain idh2, active compounds read low): 1.18 [resistant] (active)
normalized growth (locus YOR144C, strain elg1, active compounds read low): 1.18 [resistant] (active)
normalized growth (locus YOR184W, strain ser1, active compounds read low): 0.959
normalized growth (locus YOR265W, strain rbl2, active compounds read low): 0.942
normalized growth (locus YOR270C, strain vph1, active compounds read low): 0.71 (active)
normalized growth (locus YOR290C, strain snf2, active compounds read low): 0.84 (active)
normalized growth (locus YOR316C, strain cot1, active compounds read low): 1.1 [resistant] (active)
normalized growth (locus YPL051W, strain arl3, active compounds read low): 0.932
normalized growth (locus YPL055C, strain LGE1, active compounds read low): 0.873
normalized growth (locus YPL078C, strain atp4, active compounds read low): 0.91
normalized growth (locus YPL106C, strain sse1, active compounds read low): 0.84 (active)
normalized growth (locus YPL240C, strain hsp82, active compounds read low): 0.952
normalized growth (locus YPL241C, strain CIN2, active compounds read low): 0.966
normalized growth (locus YPR119W, strain clb2, active compounds read low): 1.03
normalized growth (locus YPR141C, strain kar3, active compounds read low): 1
normalized growth (locus YPR163C, strain tif3, active compounds read low): 1.03
normalized growth (locus YPR167C, strain met16, active compounds read low): 1.04
normalized growth (strain wtn01, active compounds read low): 1.05
